# Data published in PubChem BioAssay (NCATS).
# Inconclusive results are not listed. The source made the active and inactive calls. Calls come from the whole dose curve; as a rule, active = well fitted curve in the direction sought with a large enough effect in the signal ratio; inconclusive = small, poorly fitted or top-dose-only effect, or a change in a side signal; inactive = no such curve, though single readings can be large or run the other way; the % refers to the signal ratio.
# Molecular target: Tumor necrosis factor (Homo sapiens) (UniProt P01375)
# Assay: qHTS assay to identify small molecules that stimulate Tumor Necrosis Factor-alpha (TNF-alpha) secretion (AID 651757); note: 0% is about no effect
# Conditions: Human cells, HTRF 665/615 ratio; series mostly up to 92.2 µM; activation (TNF-alpha secretion): at the top concentration
# Text: National Center for Advancing Translational Sciences [NCATS]
# NIH Chemical Genomics Center [NCGC]
# National Institutes of Environmental Health Sciences [NIEHS]
# National Toxicology Program [NTP]
# Tumor Necrosis Factor-alpha (TNF-alpha), a secreted cytokine, plays an important role in inflammatory diseases and immune disorders. TNF-alpha, a 17 kDa cytokine, is mainly secreted by activated macrophages and monocytes in response to several inflammatory and immunological stimuli. To study the effect of environmental chemicals on TNF-alpha secretion, a homogeneous TNF-alpha assay was developed using Time Resolved fluorescence (HTRF) technology based on Time Resolved Fluorescent Resonance Energy Transfer (TR-FRET) (Leister et al., Current Chemical Genomics, 5:21-29, 2011). This assay allows measuring TNF-alpha secreted from the cells in a 1536-well plate format.
# THP-1 cells were dispensed at 3000 cells/5ul/well in 1536-well white solid plates. After addition of 23 nl of compound, positive controls and DMSO only, the assay plates were incubated at 37 C for 17 hrs, followed by addition of 5 uLof mixture of cryptate labeled and XL665 labeled anti-TNF-alpha antibodies. After the assay plates were incubated at room temperature for 3 hr, the plates were measured by an EnVision plate reader.
# Tumor necrosis factor (Homo sapiens), sequence (P01375 whole entry, looked up): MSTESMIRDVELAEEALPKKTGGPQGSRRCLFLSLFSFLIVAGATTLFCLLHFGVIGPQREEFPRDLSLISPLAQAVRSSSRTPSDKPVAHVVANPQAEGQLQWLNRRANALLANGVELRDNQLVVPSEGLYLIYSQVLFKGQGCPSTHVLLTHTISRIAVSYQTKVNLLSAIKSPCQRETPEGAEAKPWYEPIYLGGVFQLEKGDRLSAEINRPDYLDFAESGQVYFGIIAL
SMILES,outcome,activation (TNF-alpha secretion)
CC(C)(C)c1cc(O)ccc1O,inactive,–
S=C=S,–,1.24% (inactive)
C[C@H]1CC[C@@H]2[C@@H](C)[C@H]3[C@H](C[C@H]4[C@@H]5CC=C6CC(O[C@@H]7O[C@H](CO)[C@H](O)[C@H](O[C@@H]8O[C@H](CO)[C@@H](O)[C@H](O)[C@H]8O)[C@H]7O[C@H]7O[C@@H](C)[C@H](O)[C@@H](O)[C@H]7O)CC[C@]6(C)[C@H]5CC[C@]34C)N2C1 (some centres not stated),–,0.841% (inactive)
O=C1C=CC(=O)C=C1,–,-0.193% (inactive)
COc1ccc2c(c1OC)C(=O)OC2C1c2cc3c(cc2CCN1C)OCO3 (configuration not stated),–,-0.226% (inactive)
ClCC1CO1 (configuration not stated),–,-0.235% (inactive)
[O]=[Cr](=[O])([OH])[O][Cr](=[O])(=[O])[OH],inactive,–
COC1=CC(=O)O[C@@H](/C=C/c2ccccc2)C1,–,-0.051% (inactive)
CCCCCl,–,-0.287% (inactive)
C=CCN=C=S,–,0.421% (inactive)
C[C@]12CCC(=O)C[C@@H]1CC[C@@H]1[C@@H]2CC[C@]2(C)[C@@H](O)CC[C@@H]12,–,-0.184% (inactive)
Clc1ccccc1Cl,–,0.063% (inactive)
NNC(N)=O,–,0.0061% (inactive)
O=C/C=C/c1ccccc1,inactive,–
O=[N+]([O-])c1ccccc1,–,0.133% (inactive)
O=Cc1ccco1,–,-0.546% (inactive)
ClC(Cl)(Cl)Cl,inactive,–
[O]=[Cd],–,0.43% (inactive)
C[C@H]1CCC[C@H](O)CCCCCc2cc(O)cc(O)c2C(=O)O1,–,0.0066% (inactive)
O=CC=O,–,-0.369% (inactive)
O=C1CCO1,–,0.65% (inactive)
ClC=C(Cl)Cl,–,-0.194% (inactive)
CCCCCCCCOC(=O)c1ccccc1C(=O)OCCCCCCCC,–,1.13% (inactive)
O=C(O)C(Cl)(Cl)Cl,inactive,–
CCOC(=O)c1ccccc1C(=O)OCC,inactive,–
CC(C)CCON=O,–,-0.194% (inactive)
O=C1C2CC=CCC2C(=O)N1SC(Cl)(Cl)Cl (configuration not stated),inactive,–
